The results in this text go back to paper PMC7862700, “An all-to-all approach to the identification of sequence-specific readers for epigenetic DNA modifications on cytosine”.

What all share (experiment): DAPPL (digital affinity profiling via proximity ligation, sequencing); 10 mM Tris-HCl pH 7.5, 50 mM NaCl, 1 mM DTT, 4% glycerol, room temperature, 30 min; GST-TFs on glutathione beads, 16-mer random dsDNA library, 0.1% formaldehyde crosslink after washing; high values mean tight binding
What all share (settings): protein: recombinant; tags: N-terminal GST; dsDNA, one strand shown

Assay [1] concerns the target T1, FLI1 (Homo sapiens, UniProt Q01543 1-452).
T1 sequence: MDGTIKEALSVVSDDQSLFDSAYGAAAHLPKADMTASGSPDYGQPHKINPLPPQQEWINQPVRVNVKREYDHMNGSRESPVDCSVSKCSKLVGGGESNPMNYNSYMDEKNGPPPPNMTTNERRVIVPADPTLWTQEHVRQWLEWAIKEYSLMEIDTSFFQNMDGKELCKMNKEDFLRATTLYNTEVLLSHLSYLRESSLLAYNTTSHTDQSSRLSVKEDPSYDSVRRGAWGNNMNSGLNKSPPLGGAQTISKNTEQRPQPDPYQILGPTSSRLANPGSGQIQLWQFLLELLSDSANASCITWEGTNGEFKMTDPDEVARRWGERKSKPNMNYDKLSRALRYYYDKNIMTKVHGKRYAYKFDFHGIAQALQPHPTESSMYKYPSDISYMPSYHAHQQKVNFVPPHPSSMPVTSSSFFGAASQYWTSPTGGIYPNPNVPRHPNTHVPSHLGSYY
A digest of the protocol: (§1)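 After expression in yeast as GST fusions, human transcription factors were bound to glutathione beads, DNA-barcoded and mixed with a tag-only sample. The pools were incubated with 200 nmole of a 16-mer random double-stranded DNA library in Tris/NaCl/DTT/glycerol buffer (30 min, room temperature), washed and crosslinked with 0.1% formaldehyde. Proximity ligation with BsaI/T4 ligase ran for 1 h at 37 °C, before PCR amplification and sequencing on an Illumina NextSeq500. Binding signal is a hexamer's read frequency for a factor divided by its frequency for the tag-only sample.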

In assay [2] the target is T2, GABPA (Homo sapiens, UniProt Q06546 1-454).
T2 sequence: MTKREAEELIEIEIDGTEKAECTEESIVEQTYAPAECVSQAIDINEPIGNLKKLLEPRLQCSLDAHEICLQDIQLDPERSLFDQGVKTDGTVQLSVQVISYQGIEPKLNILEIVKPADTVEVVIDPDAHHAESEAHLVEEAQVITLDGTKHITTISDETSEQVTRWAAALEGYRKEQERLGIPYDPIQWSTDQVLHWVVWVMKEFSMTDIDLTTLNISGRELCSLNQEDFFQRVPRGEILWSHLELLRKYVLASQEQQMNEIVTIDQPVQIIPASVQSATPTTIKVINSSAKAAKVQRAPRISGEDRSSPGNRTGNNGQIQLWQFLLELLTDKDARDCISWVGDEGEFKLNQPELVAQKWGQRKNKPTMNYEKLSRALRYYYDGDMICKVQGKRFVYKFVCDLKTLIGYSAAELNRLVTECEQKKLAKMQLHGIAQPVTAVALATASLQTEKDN
Put shortly:
as §1

Assay [3] concerns the target T3, ERG (Homo sapiens, UniProt P11308 1-479).
T3 sequence: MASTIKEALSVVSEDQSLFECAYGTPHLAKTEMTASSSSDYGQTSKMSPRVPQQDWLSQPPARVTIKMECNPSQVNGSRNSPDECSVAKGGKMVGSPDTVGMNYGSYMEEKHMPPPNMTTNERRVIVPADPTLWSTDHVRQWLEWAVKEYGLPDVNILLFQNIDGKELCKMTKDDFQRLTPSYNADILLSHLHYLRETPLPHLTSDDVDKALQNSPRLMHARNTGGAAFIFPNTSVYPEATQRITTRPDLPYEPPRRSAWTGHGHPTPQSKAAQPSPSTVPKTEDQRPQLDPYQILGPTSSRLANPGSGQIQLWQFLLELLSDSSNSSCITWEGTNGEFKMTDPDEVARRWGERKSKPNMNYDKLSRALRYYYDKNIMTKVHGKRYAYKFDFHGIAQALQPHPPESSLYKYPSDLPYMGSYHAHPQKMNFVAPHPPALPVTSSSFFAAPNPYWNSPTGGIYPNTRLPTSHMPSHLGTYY
Put shortly: as §1

Assay [4] has as its target ELF1 (Homo sapiens, UniProt P32519 1-619). A digest of the protocol:
as §1

The target in assay [5] is T4, EHF (Homo sapiens, UniProt Q9NZC4 1-300).
T4 sequence: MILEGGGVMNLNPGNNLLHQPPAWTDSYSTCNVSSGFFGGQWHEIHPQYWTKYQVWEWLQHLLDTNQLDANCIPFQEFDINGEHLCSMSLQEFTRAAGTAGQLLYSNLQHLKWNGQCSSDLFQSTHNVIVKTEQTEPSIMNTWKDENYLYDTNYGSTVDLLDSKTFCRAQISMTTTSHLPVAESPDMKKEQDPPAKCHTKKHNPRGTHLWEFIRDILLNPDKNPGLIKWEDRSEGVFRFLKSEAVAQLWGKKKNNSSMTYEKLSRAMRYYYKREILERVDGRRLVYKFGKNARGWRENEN
A digest of the protocol: as §1

For assay [6], the target named is SPI1 (Homo sapiens, UniProt P17947 1-270). A digest of the protocol: as §1
The target of assay [7] is SPIB (Homo sapiens, UniProt Q01892 1-262). A digest of the protocol:
as §1

The target in assay [8] is ETV5 (Homo sapiens, UniProt P41161 1-510). A digest of the protocol: as §1
Assay [9] has as its target T5, SPIC (Homo sapiens, UniProt Q8N5J4 1-248).
T5 sequence: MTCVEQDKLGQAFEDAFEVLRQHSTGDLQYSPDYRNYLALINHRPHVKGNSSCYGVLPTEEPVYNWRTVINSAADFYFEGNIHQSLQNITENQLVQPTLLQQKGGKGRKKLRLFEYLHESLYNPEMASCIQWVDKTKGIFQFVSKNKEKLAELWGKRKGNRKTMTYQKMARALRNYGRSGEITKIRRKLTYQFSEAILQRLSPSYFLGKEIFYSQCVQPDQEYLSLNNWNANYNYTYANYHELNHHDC
Put shortly:
as §1

Assay [10] deals with ELF4 (Homo sapiens, UniProt Q99607 1-663). A digest of the protocol: as §1
Assay [11] has as its target ETV1 (Homo sapiens, UniProt P50549 1-477). Put shortly: as §1
In assay [12] the target is T6, ERF (Homo sapiens, UniProt P50548 1-548).
T6 sequence: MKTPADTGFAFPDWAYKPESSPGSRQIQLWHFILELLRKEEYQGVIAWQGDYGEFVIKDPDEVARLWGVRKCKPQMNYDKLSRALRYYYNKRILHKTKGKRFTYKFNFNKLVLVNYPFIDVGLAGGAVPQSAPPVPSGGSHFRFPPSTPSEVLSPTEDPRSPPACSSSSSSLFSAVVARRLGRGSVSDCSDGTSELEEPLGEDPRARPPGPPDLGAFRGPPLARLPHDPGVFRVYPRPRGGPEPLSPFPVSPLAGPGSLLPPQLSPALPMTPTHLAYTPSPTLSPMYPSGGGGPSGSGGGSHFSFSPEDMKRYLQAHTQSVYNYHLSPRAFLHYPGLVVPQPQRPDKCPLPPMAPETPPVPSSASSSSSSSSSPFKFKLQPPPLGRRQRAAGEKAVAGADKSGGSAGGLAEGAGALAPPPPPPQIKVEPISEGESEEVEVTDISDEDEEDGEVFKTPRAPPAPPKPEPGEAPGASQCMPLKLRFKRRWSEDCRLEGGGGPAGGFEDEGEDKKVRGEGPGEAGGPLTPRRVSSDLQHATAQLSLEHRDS
Put shortly: as §1

The target of assay [13] is T7, ETV3L (Homo sapiens, UniProt Q6ZN32 1-361).
T7 sequence: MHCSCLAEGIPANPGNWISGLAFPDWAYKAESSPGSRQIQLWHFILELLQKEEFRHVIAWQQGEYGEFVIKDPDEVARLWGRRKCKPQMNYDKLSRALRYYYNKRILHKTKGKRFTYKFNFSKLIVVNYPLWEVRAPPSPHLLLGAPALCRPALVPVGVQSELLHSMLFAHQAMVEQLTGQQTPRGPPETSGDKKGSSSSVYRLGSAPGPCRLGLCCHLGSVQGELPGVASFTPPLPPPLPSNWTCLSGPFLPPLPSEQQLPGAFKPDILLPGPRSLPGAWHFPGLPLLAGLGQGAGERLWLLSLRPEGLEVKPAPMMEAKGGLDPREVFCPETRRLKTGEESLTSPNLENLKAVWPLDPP
Put shortly:
as §1

The target of assay [14] is T8, ETS2 (Homo sapiens, UniProt P15036 1-469).
T8 sequence: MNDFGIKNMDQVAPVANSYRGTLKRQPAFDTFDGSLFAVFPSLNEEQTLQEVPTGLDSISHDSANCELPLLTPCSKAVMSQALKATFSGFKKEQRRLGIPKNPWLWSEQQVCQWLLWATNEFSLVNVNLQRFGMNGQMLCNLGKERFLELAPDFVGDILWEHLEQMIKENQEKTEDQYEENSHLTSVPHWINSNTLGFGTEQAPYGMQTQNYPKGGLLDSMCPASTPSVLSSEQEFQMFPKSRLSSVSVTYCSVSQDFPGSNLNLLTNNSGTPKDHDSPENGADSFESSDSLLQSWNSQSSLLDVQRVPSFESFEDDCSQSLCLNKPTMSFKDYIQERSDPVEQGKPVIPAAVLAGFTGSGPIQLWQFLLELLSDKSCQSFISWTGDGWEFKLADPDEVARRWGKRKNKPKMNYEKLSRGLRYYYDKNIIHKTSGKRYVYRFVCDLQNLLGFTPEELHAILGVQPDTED
A digest of the protocol: as §1

The target of assay [15] is T9, ELF5 (Homo sapiens, UniProt Q9UKW6-2 1-255).
T9 sequence: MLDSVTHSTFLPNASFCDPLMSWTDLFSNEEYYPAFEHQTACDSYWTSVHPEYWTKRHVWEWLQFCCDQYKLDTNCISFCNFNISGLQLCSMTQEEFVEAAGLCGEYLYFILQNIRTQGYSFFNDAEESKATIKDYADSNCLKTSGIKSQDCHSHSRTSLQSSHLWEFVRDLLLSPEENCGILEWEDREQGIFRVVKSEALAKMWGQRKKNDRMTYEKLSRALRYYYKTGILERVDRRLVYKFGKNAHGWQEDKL
Put shortly:
as §1

Chain of ELF1 (P32519 whole entry): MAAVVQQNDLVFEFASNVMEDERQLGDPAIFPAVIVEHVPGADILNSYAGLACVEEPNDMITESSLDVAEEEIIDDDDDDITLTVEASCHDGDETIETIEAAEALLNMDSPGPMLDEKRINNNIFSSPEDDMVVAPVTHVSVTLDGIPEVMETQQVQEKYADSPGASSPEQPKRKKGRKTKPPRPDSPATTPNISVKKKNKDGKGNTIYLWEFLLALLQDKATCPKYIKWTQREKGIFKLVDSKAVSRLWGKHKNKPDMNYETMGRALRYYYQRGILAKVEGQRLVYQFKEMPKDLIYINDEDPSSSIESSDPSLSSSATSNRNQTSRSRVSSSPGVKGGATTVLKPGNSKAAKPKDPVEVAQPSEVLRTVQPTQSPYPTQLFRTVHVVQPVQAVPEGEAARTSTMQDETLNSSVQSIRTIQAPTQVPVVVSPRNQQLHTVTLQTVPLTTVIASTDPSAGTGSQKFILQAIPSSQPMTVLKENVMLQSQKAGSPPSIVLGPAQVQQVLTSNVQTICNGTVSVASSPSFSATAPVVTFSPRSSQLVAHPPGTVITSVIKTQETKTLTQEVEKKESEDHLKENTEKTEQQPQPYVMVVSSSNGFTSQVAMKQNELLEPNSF
Chain of ELF4 (Q99607 whole entry): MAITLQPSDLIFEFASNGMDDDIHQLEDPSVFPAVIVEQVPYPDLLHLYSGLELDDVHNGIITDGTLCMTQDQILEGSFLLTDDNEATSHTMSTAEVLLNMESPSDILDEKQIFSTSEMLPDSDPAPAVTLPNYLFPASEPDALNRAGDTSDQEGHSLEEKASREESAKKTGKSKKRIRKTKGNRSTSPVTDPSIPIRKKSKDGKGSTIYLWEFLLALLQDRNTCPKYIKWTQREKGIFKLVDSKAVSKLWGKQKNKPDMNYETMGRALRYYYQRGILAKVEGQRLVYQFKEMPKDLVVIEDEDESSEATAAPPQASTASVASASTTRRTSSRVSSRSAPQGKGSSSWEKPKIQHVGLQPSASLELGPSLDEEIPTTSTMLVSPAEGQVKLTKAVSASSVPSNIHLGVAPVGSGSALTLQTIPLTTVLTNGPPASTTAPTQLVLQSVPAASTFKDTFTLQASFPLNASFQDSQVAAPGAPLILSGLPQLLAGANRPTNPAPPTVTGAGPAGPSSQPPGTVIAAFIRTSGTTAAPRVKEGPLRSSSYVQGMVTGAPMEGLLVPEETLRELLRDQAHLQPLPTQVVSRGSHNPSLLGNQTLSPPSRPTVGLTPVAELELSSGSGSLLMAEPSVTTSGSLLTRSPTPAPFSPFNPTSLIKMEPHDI
Chain of ETV5 (P41161 whole entry): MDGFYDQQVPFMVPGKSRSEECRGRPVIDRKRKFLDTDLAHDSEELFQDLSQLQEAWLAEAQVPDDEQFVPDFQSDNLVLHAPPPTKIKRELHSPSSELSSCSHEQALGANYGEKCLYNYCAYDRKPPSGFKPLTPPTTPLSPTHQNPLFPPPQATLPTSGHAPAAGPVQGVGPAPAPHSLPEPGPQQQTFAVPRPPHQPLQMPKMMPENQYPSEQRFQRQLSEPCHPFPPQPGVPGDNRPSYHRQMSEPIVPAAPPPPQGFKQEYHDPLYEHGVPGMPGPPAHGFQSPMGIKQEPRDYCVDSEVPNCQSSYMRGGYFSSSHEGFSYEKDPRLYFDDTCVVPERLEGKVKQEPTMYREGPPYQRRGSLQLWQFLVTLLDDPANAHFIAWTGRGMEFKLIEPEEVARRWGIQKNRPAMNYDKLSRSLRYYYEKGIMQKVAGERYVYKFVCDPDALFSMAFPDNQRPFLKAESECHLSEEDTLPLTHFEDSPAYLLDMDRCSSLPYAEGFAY
Chain of ETV1 (P50549 whole entry): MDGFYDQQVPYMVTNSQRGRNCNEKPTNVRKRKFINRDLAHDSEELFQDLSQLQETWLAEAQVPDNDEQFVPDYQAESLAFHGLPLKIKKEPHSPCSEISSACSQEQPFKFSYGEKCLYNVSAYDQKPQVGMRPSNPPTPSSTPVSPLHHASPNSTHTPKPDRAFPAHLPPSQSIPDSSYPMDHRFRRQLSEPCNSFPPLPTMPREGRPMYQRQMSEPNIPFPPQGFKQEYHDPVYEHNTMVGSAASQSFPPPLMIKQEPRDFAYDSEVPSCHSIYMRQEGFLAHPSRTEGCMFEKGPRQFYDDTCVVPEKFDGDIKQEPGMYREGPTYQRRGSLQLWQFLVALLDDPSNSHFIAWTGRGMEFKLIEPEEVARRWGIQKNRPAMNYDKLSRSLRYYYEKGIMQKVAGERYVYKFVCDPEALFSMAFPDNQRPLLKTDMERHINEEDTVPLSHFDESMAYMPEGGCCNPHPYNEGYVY
Chain of SPIB (Q01892 whole entry): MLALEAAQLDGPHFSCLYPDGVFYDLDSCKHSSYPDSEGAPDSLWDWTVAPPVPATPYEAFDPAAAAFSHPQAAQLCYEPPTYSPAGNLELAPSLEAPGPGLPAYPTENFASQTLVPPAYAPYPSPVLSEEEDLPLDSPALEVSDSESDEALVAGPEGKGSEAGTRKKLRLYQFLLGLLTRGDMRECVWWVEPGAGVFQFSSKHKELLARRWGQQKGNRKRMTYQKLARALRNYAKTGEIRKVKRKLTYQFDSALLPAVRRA

TGTGGT: the binding signal in [1] was 1.08 fold enrichment (6-mer frequency, TF over GST control); in [2] it was 1.09 fold enrichment (6-mer frequency, TF over GST control); in assay [3] it was 1.07 fold enrichment (6-mer frequency, TF over GST control); in assay [4], 1.01 fold enrichment (6-mer frequency, TF over GST control); in assay [5], 1.08 fold enrichment (6-mer frequency, TF over GST control); in assay [6], 1.05 fold enrichment (6-mer frequency, TF over GST control). In addition, the binding signal in assay [7] was 1.16 fold enrichment (6-mer frequency, TF over GST control); in assay [8] it was 1.04 fold enrichment (6-mer frequency, TF over GST control); in assay [9], 1.02 fold enrichment (6-mer frequency, TF over GST control); in [10] it was 1.04 fold enrichment (6-mer frequency, TF over GST control); in assay [11], 1.01 fold enrichment (6-mer frequency, TF over GST control); in [12], 1.06 fold enrichment (6-mer frequency, TF over GST control). Also, the binding signal was 1.04 fold enrichment (6-mer frequency, TF over GST control) in assay [13]; 1.05 fold enrichment (6-mer frequency, TF over GST control) in assay [14]; 1.03 fold enrichment (6-mer frequency, TF over GST control) in [15].
